hERG WT inh – inhibitors of human wildtype KCNH2 potassium channel; Q12809; U2OS, BacMam KCNH2, thallium flux FluxOr; stronger effect = lower value; activity change, % at 1.84 µM; 0.37% of 340,000 active;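 active = maximum activity change below -70%; inconclusive = maximum activity change between -70% and -50%; inactive = maximum activity change above -50%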; also: % is scaled to controls: 0 for no effect and ±100 for the full control effect
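U2OS cells transduced with wild-type KCNH2 virus are loaded with FluxOr dye for 45 min, and thallium flux is measured in kinetic reads before and after stimulation buffer. Rate constants are normalized to DMSO controls.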
Menin MLL FP TR – inhibitors of human menin-MLL interaction, mutant MLL peptide. AID 1768. 0.23% of 270,000 active. Potency, µM (doses to about 61.6 µM), for the others: at the top dose FP activity change, negative = inhibition, actives largely listed as inhibitors. Menin + Texas Red MLL mutant peptide, fluorescence polarization; active = well fitted inhibition curve with a large enough effect in the polarisation, with a control signal flat, not every such curve was filed as active; inconclusive = small, poorly fitted or top-dose-only effect, or effect the other way, or a change in a side signal; inactive = no such curve, though single readings can be large or run the other way; the % refers to the polarisation; also: potency is read from the fitted curve at half-maximal effect; % of control where 0% means no effect
Target sequence (O00255 whole entry, looked up): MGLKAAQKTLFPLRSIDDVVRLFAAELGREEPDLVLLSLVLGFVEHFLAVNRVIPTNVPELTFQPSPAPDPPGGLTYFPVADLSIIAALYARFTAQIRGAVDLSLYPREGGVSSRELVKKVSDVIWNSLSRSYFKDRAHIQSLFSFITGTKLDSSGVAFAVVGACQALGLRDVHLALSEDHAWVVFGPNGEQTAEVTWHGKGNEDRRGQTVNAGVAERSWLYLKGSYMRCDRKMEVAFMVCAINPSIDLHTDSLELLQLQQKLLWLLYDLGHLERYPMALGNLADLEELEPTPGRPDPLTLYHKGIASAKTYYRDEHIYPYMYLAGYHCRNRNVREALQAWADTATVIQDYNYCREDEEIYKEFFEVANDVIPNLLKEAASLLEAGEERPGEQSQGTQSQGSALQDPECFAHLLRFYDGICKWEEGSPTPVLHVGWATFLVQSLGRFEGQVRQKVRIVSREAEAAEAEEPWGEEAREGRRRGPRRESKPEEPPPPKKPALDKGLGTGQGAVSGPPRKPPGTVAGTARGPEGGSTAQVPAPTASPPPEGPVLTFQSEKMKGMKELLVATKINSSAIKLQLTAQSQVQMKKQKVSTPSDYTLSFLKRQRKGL
KCNH2 3.1 inh – blocks the human KCNH2 3.1 channel isoform; 0.95% of 340,000 active; U2OS KCNH2 3.1, thallium flux FluxOr; stronger effect = lower value; activity change, % (tested at about 1.8 µM); AID 720553;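 active = maximum activity change below -70%; inconclusive = maximum activity change from -70% to -50%; inactive = maximum activity change above -50%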;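 also: thallium influx rate constant from kinetic fluorescence after stimulation buffer; % is scaled to controls: 0 for no effect and ±100 for the full control effect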
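We transduce U2OS cells with the mutant 3.1 virus, culture them overnight, load FluxOr with Red40 quencher for 45 min, then add stimulation buffer and read kinetically for 2 min to derive a normalized rate constant.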
CXXC DNA block – blocks binding of human MLL CXXC domain to DNA | Q03164 | MLL-CXXC / FITC-HOXA9 DNA fluorescence polarization | Potency, µM (titrated, usually from 115 µM), inactives show at the highest dose activity change, negative = inhibition, usual class: inhibitors | 0.037% of 290,000 active; active = well fitted inhibition curve with a large enough effect in the polarisation, with a control signal flat, not every such curve was filed as active; inconclusive = small, poorly fitted or top-dose-only effect, or effect the other way, or a change in a side signal; inactive = no such curve, though single readings can be large or run the other way; the % refers to the polarisation; also: potency is read from the fitted curve at half-maximal effect
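Fluorescence polarization: 7 uM MLL-CXXC (stock) preincubated 5 min with compounds, then 50 nM fluorescein-HOX-A9 DNA (stock) added; 30 min ambient. Buffer 50 mM Tris-HCl pH 7.5, 50 mM NaCl, 1 mM DTT, 0.05% BSA.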
Menin-MLL FL inh – inhibitors of human menin-MLL interaction, wild-type MLL peptide; FP activity change, % at 61.4 µM; Fluorescence polarization, fluorescein-MLL peptide displacement from menin; AID 1766; 290,000 tested, under 10 active; active = well fitted curve in the direction sought with a large enough effect in the polarisation, not every such curve was filed as active; inconclusive = small, poorly fitted or top-dose-only effect, or effect the other way, or a change in a side signal; inactive = no such curve, though single readings can be large or run the other way; the % refers to the polarisation; also: % of control where 0% means no effect
Active calls of the source: *; i = inactive; ? = inconclusive; . = not tested or not shown; ! = not confirmed by another sample; [ ] = remark or other dose. A selection: hits, their analogues and other compounds. The true share with any hit is near 1.1%.

SMILES | hERG WT inh | Menin MLL FP TR | KCNH2 3.1 inh | CXXC DNA block | Menin-MLL FL inh
N#Cc1ccc(OCC(=O)N2CCN(c3ccc(C(F)(F)F)cn3)CC2)cc1 | -41 | . | -92* | . | .
COc1ccc(-c2c(C3C4C=CCCC4(C)C(=O)N3Cc3ccccc3)ccc3ccccc23)cc1OC (stereo not drawn) | . | -16% | . | . | 2
COC(=O)[C@@H](NC(=O)N1CCc2nc(-c3ccc(OC)cc3C)c3c(c2C1)CO[C@@H](c1ccccc1)C3)C(C)C | . | -8%[11.7 µM] | . | . | 1[11.7 µM]
Cc1ccc(NC(=O)/C=C/c2ccco2)cc1S(=O)(=O)N1CCCCCC1 | -5 | . | -16 | . | .
Cn1c2c(c(=O)n(C)c1=O)C(c1ccccc1F)C(C#N)=C(N)O2 (stereo not drawn) | 7 | -8% | 1 | -8% | 11
Cn1cnnc1SCCNS(=O)(=O)c1cccc([N+](=O)[O-])c1 | -14 | 3% | 12 | 0% | -5
COc1ccc(C(=O)Nc2ccccc2N2CCN(C(=O)C(C)C)CC2)cc1Cl | -4 | -3% | -3 | 2% | 1
c1ccc(CN2CCN(c3nc(NCc4ccco4)c4ccccc4n3)CC2)cc1 | -48 | -29% | -108* | ? | -18
CCCCNc1c(-c2ccc(SC3CCCCC3)c(OC)c2)nc2ccc(C)cn12 | 8 | . | -72* | . | .
COc1ccc(OCC(O)CN2CCN(c3ccc(OC)cc3)CC2)cc1 (stereo not drawn) | 15 | 35µM* | -18 | -6% | -28
CCc1noc(C)c1C(=O)NCCN1C(=O)S/C(=C\c2ccccc2F)C1=O | 2 | . | -77* | . | .
COc1ccc(S(=O)(=O)NNC(=O)c2cccs2)cc1 | -2 | 2% | -104* | -2% | 3
COc1ccc([N+](=O)[O-])cc1NC(=O)C(C)N(C)Cc1cccc(OC)c1OC (stereo not drawn) | -5 | 3% | 0 | -4% | 4
COc1ccc(CNCC(O)(c2ccc(F)cc2)c2ccc(F)cc2)cc1 | 8 | -8% | -105* | 5% | -4
C=CCn1c(SCC(=O)O)nnc1-c1cccs1 | -6 | 3% | -20 | 2% | 1
Cc1cn2c(-c3cccnc3)nnc2s1 | 5 | -13% | -76* | -1% | 3
CN(CC(=O)NC(c1ccccc1)c1ccccc1)Cc1nc2ccccc2c(=O)[nH]1 | -81* | -6% | ? | ? | 1
O=C(COC(=O)c1ccc(-n2cnnn2)cc1)c1ccc(Br)cc1 | ? | . | -83* | . | .
Cc1cc(OC(=O)c2ccc(S(=O)(=O)N(C)C)cc2)c([N+](=O)[O-])c(=O)[nH]1 | -2 | -8% | 2 | 1% | -4
Cc1ccc(NC(=O)c2ncn(CCCN3CCN(Cc4cccc5ccccc45)CC3)n2)cc1C | -12 | . | -72* | . | .
COc1cc(OC)cc(C(=O)NCC(=O)N2CC=C(c3ccccc3)CC2)c1 | 4 | . | 0 | . | .
OCCOCCNc1ncnc2nc[nH]c12 | -4 | -2% | -207* | 6% | -1
COc1ccc(-c2nc3cc(C)ccn3c2NCc2ccc3c(c2)OCO3)cc1 | -83* | -10% | -81* | 5% | -2
COc1ccc(/C=C/CN2CCCC(C(=O)c3ccc(OC)c(F)c3)C2)cc1 (stereo not drawn) | -12 | -22% | -90* | -4% | 1
CO/N=C1/c2cc(OC)ccc2O[C@@H](c2cccc(OC)c2)[C@H]1O | . | -2%[11.7 µM] | . | . | 7[11.7 µM]
SMILES | hERG WT inh | Menin MLL FP TR | KCNH2 3.1 inh | CXXC DNA block | Menin-MLL FL inh
O=[N+]([O-])c1cccnc1Oc1ccc(C2SCCS2)cc1 | -153* | . | 16 | -2% | -1
Cc1ccc(C(=O)N2CCN(c3ncccn3)CC2)cc1S(=O)(=O)N1CCCCC1 | -5 | -19% | 9 | -2% | 7
C#CCOCCOCCOCCNc1nc(N2CCN(C(=O)[C@H](CCCCN)n3cc(CN)nn3)CC2)nc(N2CCN(C(=O)[C@H](CCC(=O)O)n3cc([C@@H](N)CCSC)nn3)CC2)n1 | 0 | . | 8 | . | .
Cc1c(NC(=O)c2cccc(-c3cc4ccccc4oc3=O)c2)cccc1-c1nc2ncccc2o1 | -45 | -11% | -96* | ? | -1
CN(C)c1ccc(/C=C(/NC(=O)c2ccccc2)C(=O)N2CCCC2)cc1 | -13 | -9% | -3 | -7% | 14
N[C@]1(C(=O)O)CCc2cc(C(=O)O)ccc21 | . | -9%[24.8 µM] | . | . | ?
Cc1c(C)c2ccc(OC(C)C(=O)NCCCN3CCOCC3)c(C)c2oc1=O (stereo not drawn) | -4 | 16% | 10 | 53% | 1
COc1ccc(C(=O)NCCc2cc3ccc(C)c(C)c3[nH]c2=O)cc1OC | -11 | -3% | -111* | 5% | 3
O=C(NCCC1=CCCCC1)C1CCN(S(=O)(=O)N2CCCC2)CC1 | -9 | -6% | -31 | 1% | 0
CCc1cc(-c2onc(C)c2-c2cscn2)c(O)cc1OC | -3 | -4% | -90* | 2% | 2
O=C(/C=C/c1ccc(F)cc1)NCCCN1CCN(CCCNC(=O)/C=C/c2ccc(F)cc2)CC1 | -43 | 1% | -92* | 0% | 4
COc1cc(CN2CCC(CO)(Cc3cccc(C(F)(F)F)c3)CC2)ccc1F | 16 | . | -30 | 2% | 1
OCC[C@@H]1C[C@H](O)[C@@H](O)[C@@]2(OCc3ccccc32)O1 | -16 | 5% | -136* | 2% | 4
Cc1cc(N2CCN(C)CC2)nc2ccc(NC(=S)NCCC(C)C)cc12 | 3 | 5% | -3 | 16% | -3
CCC(=O)c1c(O)cc(O)cc1O | . | ? | . | -1% | -3
CCC(C)Sc1cc(-c2nc3ccc(C)cn3c2NCc2ccccc2)ccc1OC (stereo not drawn) | ? | . | -102* | . | .
CCN(CC)CCN(C(=O)c1ccc2c(c1)CCCC2)c1nc2ccc(F)cc2s1 | 26 | -25% | -14 | 6% | 3
CC1CCN(S(=O)(=O)c2ccc3c(c2)c(=O)c(C(=O)N2CCCCC2)cn3C)CC1 | -6 | -6% | -1 | 14% | -1
O=S1(=O)N[C@@H](Cc2ccccc2)COc2cc(Br)ccc21 | 6 | . | 5 | . | .
CS(=O)(=O)c1ccc(C(=O)OCC(=O)N2CCCc3ccccc32)cc1 | -8 | . | 3 | . | .
COc1ccccc1/C=C/C=c1\sc2nc(=O)c(Cc3ccccc3)nn2c1=O | -140* | . | -163* | -14% | 27
CCC(=O)N1CCN(c2ccnc3cc(Cl)ccc23)CC1 | 8 | . | -11 | -2% | 6

Screens as filed in PubChem.
